In experiment [1] the target is Cytochrome P450 1A2 (Homo sapiens) (UniProt P05177). Put plainly: p450-cyp1a2 (AID 410; calls by dose curve; further: potency means the concentration at half of the fitted maximal effect). Put shortly:
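20nM CYP1A2 with 100uM Luciferin-ME (at Km) in 100mM KPO4; compound preincubated 10 min, NADPH regeneration added, 60 min at room temperature. Luciferin quantified by luminescence after detection reagent; normalized to 57 uM furafylline.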

For experiment [2], the target named is Glucocorticoid receptor (Homo sapiens) (UniProt P04150). Put plainly: GR-GFP Redistribution (AID 450;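 active means compounds whose dose series gives a full or clear partial fitted curve of increased nuclear translocation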; further: potency means the concentration at half of the fitted maximal effect).
Experiment [3] shares this target. Put plainly: GR-EFC Redistribution (AID 451; calls by dose curve; further: potency means the concentration at half of the fitted maximal effect). The settings on record: CHO-K1 GR-EFC translocation, beta-gal luminescence, 2 h. Put shortly:
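Translocation of GR-ED fusion to nuclear EA restores b-gal, read by luminescence after 1 h room-temperature detection. Engineered CHO-K1 biosensor cells, 1,000/well, exposed 2 h at 37 C to titrations up to 46 uM final.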

For experiment [4], the target named is 3',5'-cyclic-AMP phosphodiesterase 4B (Homo sapiens) (UniProt Q07343). Put plainly: qHTS Assay for Inhibitors of PDE-IV (AID 607; active means well fitted activation curve with a large enough effect in the main read-out, with a control signal flat, not every such curve was filed as active). In short, it runs like this:
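The readout is membrane depolarisation from a cAMP-sensing CNG channel, detected with a potential dye at ex 535/em 590. Cells were HEK293-derived (endogenous PDE-IV) at 1000 cells/well, titrated up to 22.9 uM final.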
On the technique in general: In qHTS, concentration-response curves come from the screen itself.

Experiment [5] addresses Cytochrome P450 2C9 (Homo sapiens) (UniProt P11712). Put plainly: qHTS Assay for Inhibitors and Substrates of Cytochrome P450 2C9 (AID 883). Further: nearly all actives have a fitted effect of over 60% in size. Further: potency means the concentration at half of the fitted maximal effect. Put shortly:
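Turnover of Luciferin-H (100uM, KM) by 10nM human CYP2C9 was measured over 60 min at 37C with NADPH regeneration; inhibitors and some substrates reduce luminescence. Data normalized to sulphaphenazole 57uM.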

Experiment [6] deals with Cytochrome P450 3A4 (Homo sapiens) (UniProt P08684). As to the kind of experiment: qHTS Assay for Inhibitors and Substrates of Cytochrome P450 3A4 (AID 884). Further: potency means the concentration at half of the fitted maximal effect; nearly all actives have a fitted effect of over 50% in size. Put shortly: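 20 nM human CYP3A4 with 25 uM Luciferin-PPXE (at KM) in 200 mM KPO4, preincubated 10 min with compound; NADPH regeneration started a 60 min RT reaction. Luciferin detected by luminescence, normalized to 57 uM ketoconazole as full inhibition.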

The target is the same in experiment [7]. Put plainly: qHTS Assay for Activators of Cytochrome P450 3A4 (AID 885). Further: nearly all actives have a fitted effect of over 65% in size. In short, it runs like this:
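Steps: enzyme/substrate mix dispensed; compound added, 10 min RT; NADPH regeneration solution added, 60 min RT; luciferin detection buffer stops reaction; 20 min later luminescence measured.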

For experiment [8], the target named is Cytochrome P450 2D6 (Homo sapiens) (UniProt P10635). Put plainly: qHTS Assay for Inhibitors and Substrates of Cytochrome P450 2D6 (AID 891). Further: nearly all actives have a fitted effect of over 60% in size. Further: potency means the concentration at half of the fitted maximal effect. In short, it runs like this:
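Human CYP2D6 (5 nM) with 30 uM Luciferin-ME EGE (at Km) in 100 mM KPO4, compound preincubated 10 min, then NADPH regeneration system for 60 min at room temperature. Luciferin read by luminescence; normalized to 1.43 uM quinidine.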

The target of experiment [9] is DNA dC->dU-editing enzyme APOBEC-3G (Homo sapiens) (UniProt Q9HC16). As to the kind of experiment: qHTS for inhibitors of Vif-A3G interactions: Validation (AID 588379). Put shortly:
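HeLa cells stably expressing Vif and A3G-eYFP, 700 cells/well, incubated overnight at 37 deg C, then exposed to compound overnight at 37 deg C. Inhibition of Vif-mediated degradation read as increased yellow fluorescence (Ex 488/Em 500-530) by laser-scanning cytometry.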

Experiment [10] has as its target Cytochrome P450 2C19 (Homo sapiens) (UniProt P33261). As to the kind of experiment: qHTS Assay for Inhibitors and Substrates of Cytochrome P450 2C19 (AID 899). Further: nearly all actives have a fitted effect of over 60% in size. Further: potency means the concentration at half of the fitted maximal effect. In short, it runs like this:
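Reactions contain 5nM enzyme, 10uM Luciferin-H EGE (KM) and 50mM KPO4; compound preincubates 10 min at 37C, NADPH regeneration starts turnover for 60 min. Luminescence after detection reagent gives activity.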

The target of experiment [11] is Mitogen-activated protein kinase 10 (Mus musculus) (UniProt Q61831). Put plainly: JNK3 AlphaScreen Assay (AID 530; active means well fitted curve in either direction with a large enough effect, not every such curve was filed as active;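 further: kinase came from lysate of stimulated human HepG2 cells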; further: potency means the concentration at half of the fitted maximal effect). Put shortly: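 Compound titrations were preincubated 15 minutes at room temperature with substrate, antibody and pre-activated JNK3-containing HepG2 lysate. Reactions were started with 10 uM ATP and stopped with EDTA-containing bead buffer for AlphaScreen detection.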
(In general: In Alpha technology, singlet oxygen from a donor bead excites a nearby acceptor bead.)

Values without a mark were called inactive. Results filed as inconclusive are left out. Activity calls are given as the source filed them. Unless noted, the call rests on the fitted dose curve; in most records, active means well fitted curve in the direction sought with a large enough effect; inconclusive means small, poorly fitted or top-dose-only effect, or another doubt; inactive means no such curve, though single readings can be large; an effect the other way counts as inactive or inconclusive.

Sequence of Cytochrome P450 2C9 (Homo sapiens) (P11712 whole entry, looked up): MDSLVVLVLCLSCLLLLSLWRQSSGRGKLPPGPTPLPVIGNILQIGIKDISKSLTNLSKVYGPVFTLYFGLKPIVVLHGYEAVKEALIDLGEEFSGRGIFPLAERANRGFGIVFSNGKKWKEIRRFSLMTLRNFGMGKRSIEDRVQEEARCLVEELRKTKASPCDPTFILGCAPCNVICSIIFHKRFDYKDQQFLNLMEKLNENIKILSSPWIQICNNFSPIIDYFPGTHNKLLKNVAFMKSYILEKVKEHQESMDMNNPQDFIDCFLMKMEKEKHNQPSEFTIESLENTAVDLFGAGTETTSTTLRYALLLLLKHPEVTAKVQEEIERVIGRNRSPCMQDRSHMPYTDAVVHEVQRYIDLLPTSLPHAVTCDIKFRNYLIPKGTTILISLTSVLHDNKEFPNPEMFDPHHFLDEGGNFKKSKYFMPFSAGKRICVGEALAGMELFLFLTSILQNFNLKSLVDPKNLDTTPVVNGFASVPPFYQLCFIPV
Sequence of 3',5'-cyclic-AMP phosphodiesterase 4B (Homo sapiens) (Q07343 whole entry, looked up): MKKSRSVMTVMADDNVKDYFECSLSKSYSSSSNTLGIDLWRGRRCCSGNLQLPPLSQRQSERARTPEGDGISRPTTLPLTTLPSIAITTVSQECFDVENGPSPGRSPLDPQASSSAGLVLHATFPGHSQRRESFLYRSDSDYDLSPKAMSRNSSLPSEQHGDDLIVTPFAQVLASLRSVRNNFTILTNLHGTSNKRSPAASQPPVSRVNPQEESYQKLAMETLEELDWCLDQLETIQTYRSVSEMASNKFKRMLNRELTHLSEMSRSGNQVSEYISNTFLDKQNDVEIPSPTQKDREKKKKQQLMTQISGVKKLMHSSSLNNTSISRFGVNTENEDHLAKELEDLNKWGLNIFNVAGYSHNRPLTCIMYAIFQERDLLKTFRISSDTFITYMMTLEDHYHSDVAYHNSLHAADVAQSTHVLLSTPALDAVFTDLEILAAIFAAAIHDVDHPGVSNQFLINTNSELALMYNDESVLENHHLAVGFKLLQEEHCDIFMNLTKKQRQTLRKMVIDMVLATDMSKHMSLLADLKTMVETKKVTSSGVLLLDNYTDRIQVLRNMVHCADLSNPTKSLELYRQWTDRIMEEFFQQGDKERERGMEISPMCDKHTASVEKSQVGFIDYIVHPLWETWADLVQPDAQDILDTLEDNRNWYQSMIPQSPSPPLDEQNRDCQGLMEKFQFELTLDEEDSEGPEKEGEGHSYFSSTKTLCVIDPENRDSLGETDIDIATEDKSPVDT
Sequence of Cytochrome P450 2C19 (Homo sapiens) (P33261 whole entry, looked up): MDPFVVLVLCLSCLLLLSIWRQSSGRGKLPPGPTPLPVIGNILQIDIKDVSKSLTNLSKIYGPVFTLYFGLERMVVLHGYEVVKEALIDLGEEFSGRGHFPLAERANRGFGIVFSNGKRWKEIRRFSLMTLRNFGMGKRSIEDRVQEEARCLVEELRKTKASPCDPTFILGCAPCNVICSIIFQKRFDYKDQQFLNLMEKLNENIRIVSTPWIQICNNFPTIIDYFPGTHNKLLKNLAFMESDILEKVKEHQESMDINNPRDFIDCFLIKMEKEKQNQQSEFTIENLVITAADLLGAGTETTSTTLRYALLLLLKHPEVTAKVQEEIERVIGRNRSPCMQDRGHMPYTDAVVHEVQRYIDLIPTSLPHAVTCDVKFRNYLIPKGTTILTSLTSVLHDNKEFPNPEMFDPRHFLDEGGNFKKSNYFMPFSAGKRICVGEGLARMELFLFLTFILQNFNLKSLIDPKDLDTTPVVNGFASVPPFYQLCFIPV
Sequence of Glucocorticoid receptor (Homo sapiens) (P04150 whole entry, looked up): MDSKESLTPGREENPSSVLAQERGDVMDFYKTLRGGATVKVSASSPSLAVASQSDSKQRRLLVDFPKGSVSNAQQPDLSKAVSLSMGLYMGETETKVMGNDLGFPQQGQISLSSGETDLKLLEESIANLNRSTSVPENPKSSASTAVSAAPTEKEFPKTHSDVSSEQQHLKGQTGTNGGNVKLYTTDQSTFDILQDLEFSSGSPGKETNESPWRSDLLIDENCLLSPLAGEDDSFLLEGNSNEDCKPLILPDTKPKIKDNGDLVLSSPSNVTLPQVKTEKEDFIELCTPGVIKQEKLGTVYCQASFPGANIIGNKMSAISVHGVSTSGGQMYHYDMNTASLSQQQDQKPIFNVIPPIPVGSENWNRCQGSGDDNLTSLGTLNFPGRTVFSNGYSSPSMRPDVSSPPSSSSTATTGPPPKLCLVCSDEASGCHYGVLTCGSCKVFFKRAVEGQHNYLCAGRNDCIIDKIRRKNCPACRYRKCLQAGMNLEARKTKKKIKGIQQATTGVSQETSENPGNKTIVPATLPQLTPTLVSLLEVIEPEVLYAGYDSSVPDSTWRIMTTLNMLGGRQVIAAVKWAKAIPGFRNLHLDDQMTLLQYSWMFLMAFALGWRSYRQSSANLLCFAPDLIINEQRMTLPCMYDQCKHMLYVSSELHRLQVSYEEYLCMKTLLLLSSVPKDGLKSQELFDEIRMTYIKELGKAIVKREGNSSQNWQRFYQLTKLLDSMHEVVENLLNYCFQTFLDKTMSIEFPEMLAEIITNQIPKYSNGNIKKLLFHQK
Sequence of Cytochrome P450 3A4 (Homo sapiens) (P08684 whole entry, looked up): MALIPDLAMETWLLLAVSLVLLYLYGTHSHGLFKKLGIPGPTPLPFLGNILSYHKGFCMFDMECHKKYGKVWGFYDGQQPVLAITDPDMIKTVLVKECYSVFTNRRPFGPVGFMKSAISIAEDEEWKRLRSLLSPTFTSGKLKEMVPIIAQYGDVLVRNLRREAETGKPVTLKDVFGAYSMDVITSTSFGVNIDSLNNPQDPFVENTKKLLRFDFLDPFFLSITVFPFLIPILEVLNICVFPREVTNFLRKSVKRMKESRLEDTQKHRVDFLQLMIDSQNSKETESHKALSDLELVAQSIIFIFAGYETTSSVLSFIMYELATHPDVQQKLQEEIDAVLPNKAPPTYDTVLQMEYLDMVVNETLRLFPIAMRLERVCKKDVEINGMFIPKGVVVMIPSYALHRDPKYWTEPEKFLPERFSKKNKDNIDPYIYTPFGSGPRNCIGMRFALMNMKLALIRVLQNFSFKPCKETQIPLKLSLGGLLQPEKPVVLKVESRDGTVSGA
Sequence of DNA dC->dU-editing enzyme APOBEC-3G (Homo sapiens) (Q9HC16 whole entry, looked up): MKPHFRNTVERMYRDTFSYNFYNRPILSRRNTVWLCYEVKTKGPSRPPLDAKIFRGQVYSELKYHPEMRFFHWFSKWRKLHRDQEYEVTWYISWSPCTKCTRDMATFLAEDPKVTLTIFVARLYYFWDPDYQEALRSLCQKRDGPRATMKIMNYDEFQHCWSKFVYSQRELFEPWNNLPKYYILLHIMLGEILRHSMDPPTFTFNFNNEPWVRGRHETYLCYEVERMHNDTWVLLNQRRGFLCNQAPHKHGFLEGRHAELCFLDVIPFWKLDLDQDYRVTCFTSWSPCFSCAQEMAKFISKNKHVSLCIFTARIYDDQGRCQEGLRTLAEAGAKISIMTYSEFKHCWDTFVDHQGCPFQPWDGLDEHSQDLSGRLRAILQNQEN
Sequence of Cytochrome P450 2D6 (Homo sapiens) (P10635 whole entry, looked up): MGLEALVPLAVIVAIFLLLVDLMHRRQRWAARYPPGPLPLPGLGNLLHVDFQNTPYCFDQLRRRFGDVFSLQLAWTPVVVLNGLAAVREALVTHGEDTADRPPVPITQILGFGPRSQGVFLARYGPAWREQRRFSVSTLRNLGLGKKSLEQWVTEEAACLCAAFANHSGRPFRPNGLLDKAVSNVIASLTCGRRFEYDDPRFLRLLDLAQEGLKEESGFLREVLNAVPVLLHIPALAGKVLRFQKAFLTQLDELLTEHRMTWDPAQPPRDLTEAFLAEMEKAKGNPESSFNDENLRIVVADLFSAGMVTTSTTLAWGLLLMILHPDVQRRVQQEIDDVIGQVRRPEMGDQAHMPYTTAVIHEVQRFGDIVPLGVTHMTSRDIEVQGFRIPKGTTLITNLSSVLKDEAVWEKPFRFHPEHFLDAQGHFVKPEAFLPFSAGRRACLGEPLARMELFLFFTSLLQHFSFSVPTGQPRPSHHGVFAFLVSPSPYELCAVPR
Sequence of Cytochrome P450 1A2 (Homo sapiens) (P05177 whole entry, looked up): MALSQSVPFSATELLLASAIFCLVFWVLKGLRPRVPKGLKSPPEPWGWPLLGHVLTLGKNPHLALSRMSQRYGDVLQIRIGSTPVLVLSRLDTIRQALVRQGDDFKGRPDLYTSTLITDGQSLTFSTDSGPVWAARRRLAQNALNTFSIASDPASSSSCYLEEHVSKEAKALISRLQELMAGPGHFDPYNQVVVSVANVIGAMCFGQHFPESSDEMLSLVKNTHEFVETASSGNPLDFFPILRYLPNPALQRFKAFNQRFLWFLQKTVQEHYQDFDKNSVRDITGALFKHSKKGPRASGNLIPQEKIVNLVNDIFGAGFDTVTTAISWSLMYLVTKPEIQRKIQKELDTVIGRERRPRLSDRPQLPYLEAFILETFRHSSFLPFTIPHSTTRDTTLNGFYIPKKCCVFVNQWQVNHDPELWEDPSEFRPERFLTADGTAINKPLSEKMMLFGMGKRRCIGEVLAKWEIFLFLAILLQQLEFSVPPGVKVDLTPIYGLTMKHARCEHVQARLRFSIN

Consider `O=c1cc(-c2ccc(O)c(O)c2)oc2cccc(O)c12`, for which the Potency in experiment [1] is 0.158 µM (active); in experiment [2] it was greater than 46 µM; in experiment [3], greater than 46 µM; in [5] it was 7.94 µM (active); in experiment [6], 15.8 µM (active). Moreover, the Potency entry in experiment [4], in [7] and in [8] was “inactive” throughout. The compound was called inactive in [9].

Consider `C[C@@H]1C[C@@]2(C)Oc3ccccc3[C@H]3OC[C@]1(COC(=O)Nc1ccccc1)[C@@H](C)[C@@H]32`, for which the Potency is 15.8 µM (active) in experiment [1]; greater than 46 µM in experiment [2]; greater than 46 µM in experiment [3]; 20 µM (active) in experiment [5]; 10 µM (active) in experiment [10]. The Potency result in [8] is “inactive”.

On to `COc1ccc2oc(-c3ccc(O)cc3)cc(=O)c2c1`, for which the Potency was 0.316 µM (active) in experiment [1]; greater than 46 µM in experiment [2]; greater than 46 µM in [3]; 2.51 µM (active) in [5]; 3.98 µM (active) in [6]; 25.1 µM (active) in experiment [8]. Besides, the Potency entry in [4] and in experiment [7] was “inactive” in each case. Further, in [9], the compound was classed as inactive.

Regarding `C=C1CC[C@@H]2O[C@]2(C)CC[C@@H]2[C@H]1CC2(C)C`, the Potency in [1] was 15.8 µM (active); in experiment [2], greater than 46 µM; in experiment [3], greater than 46 µM; in experiment [5], 25.1 µM (active). In addition, the Potency entry in experiment [11] and in experiment [8] was “inactive” each time.

In the case of `O=C1C=CC2=C3c4cc(O)c(O)cc4C[C@@]3(O)COC2=C1O`, the Potency was 39.8 µM (active) in [1]; greater than 46 µM in [2]; greater than 46 µM in experiment [3]; 0.501 µM (active) in [11]; 3.98 µM (active) in [5]; 25.1 µM (active) in [8]. Moreover, the Potency in experiment [10] was 6.31 µM (active).

Take `O=C(CCc1ccc(O)cc1)c1c(O)cc(O)cc1O[C@@H]1O[C@@H](CO)[C@@H](O)[C@@H](O)[C@H]1O`: the Potency result in experiment [1], in experiment [11] and in [8] was “inactive” in each case. Also, the Potency is greater than 46 µM in experiment [2], greater than 46 µM in experiment [3] and 31.6 µM (active) in experiment [5].

Take `C[C@H]1[C@H](C)CC[C@@]2(C(=O)O)CC[C@]3(C)C(=CC[C@H]4[C@@]5(C)C[C@@H](O)[C@H](O)[C@@](C)(CO)[C@@H]5CC[C@@]43C)[C@@H]12`: the Potency entry in [1], in experiment [11], in [4], in experiment [5], in [8] and in experiment [10] was “inactive” in each case. The Potency in [2] and in [3] was greater than 46 µM each time.

Regarding `CCCCCCCCCCCCCCCCOC[C@@H](COCC(F)(F)F)OP(=O)(O)OCO`, the Potency entry in experiment [1], in experiment [11], in [4] and in experiment [8] was “inactive” throughout. Moreover, the Potency in [2] and in [3] was greater than 46 µM in each case.

With `C=C1CC[C@H]2C(C)(C)[C@H](O)CC[C@]2(C)[C@@H]1COc1ccc2ccc(=O)oc2c1`, the Potency was 31.6 µM (active) in experiment [1]; greater than 46 µM in [2]; greater than 46 µM in experiment [3]; 3.98 µM (active) in [5]; 6.31 µM (active) in experiment [10]. In addition, the Potency result in [11] and in experiment [8] was “inactive” throughout.

On to `COc1cc(-c2cc(=O)c3ccccc3o2)ccc1O`, for which the Potency in [1] was 0.0794 µM (active); in [2], greater than 46 µM; in experiment [3], greater than 46 µM; in experiment [5] it was 6.31 µM (active); in experiment [6], 15.8 µM (active); in [8], 31.6 µM (active). Besides, the Potency entry in [4] and in experiment [7] was “inactive” throughout. Besides, in experiment [9], the call was inactive.

`CC(=O)c1c(O)c(C)c(O)c2c1OC1=CC(=O)[C@H](C(C)=O)C(=O)[C@]12C`: the Potency in [1] was 3.16 µM (active); in experiment [2], greater than 46 µM; in [3], greater than 46 µM. Also, the Potency result in experiment [4], in [8] and in [10] was “inactive” each time.

Take `C=C1CC[C@@H](O)C/C1=C/C=C1\CCC[C@]2(C)[C@@H]1CC[C@H]2[C@@H](C)CCCC(C)C`: the Potency result in experiment [1], in [11], in [4], in [5], in experiment [8] and in [10] was “inactive” throughout. Moreover, the Potency in [2] and in [3] was greater than 46 µM in each case.

Turning to `CC(=O)O[C@H]1CC[C@@]2(C)[C@@H](CC[C@@]3(C)[C@H]2C(=O)C=C2[C@H]4C[C@](C)(C(=O)OCCN5CCCCC5)CC[C@]4(C)CC[C@@]23C)C1(C)C`, the Potency entry in experiment [1], in experiment [11], in experiment [4], in experiment [5], in experiment [8] and in experiment [10] was “inactive” throughout. For the same compound, the Potency in [2] and in experiment [3] was greater than 46 µM each time.

Turning to `CC(=O)Oc1ccc(/C=C\C(=O)C[C@@H]2O[C@@H](Oc3cc(OC(C)=O)c4c(c3)O[C@@H](c3ccc(OC(C)=O)cc3)CC4=O)[C@H](OC(C)=O)[C@H](OC(C)=O)[C@@H]2OC(C)=O)cc1`, the Potency entry in experiment [1], in experiment [11], in experiment [4], in experiment [5], in experiment [8] and in [10] was “inactive” throughout. Further, the Potency in experiment [2] and in [3] was greater than 46 µM in each case.

As for `COc1ccc(-c2coc3cc(O[C@@H]4O[C@@H](CO)[C@@H](O)[C@@H](O)[C@H]4O)cc(O)c3c2=O)cc1`, the Potency result in [1], in [11], in experiment [5], in experiment [8] and in experiment [10] was “inactive” in each case. Further, the Potency in experiment [2] and in [3] was greater than 46 µM in each case.

With `COc1ccc(-c2oc3cc(OC)c(OC(C)=O)c(OC)c3c(=O)c2OC)cc1OC(C)=O`, the Potency is 12.6 µM (active) in experiment [1], greater than 46 µM in [2], greater than 46 µM in experiment [3] and 5.01 µM (active) in experiment [6]. Moreover, the Potency entry in experiment [7], in experiment [8] and in experiment [10] was “inactive” throughout. In experiment [9], the compound was classed as inactive.

Turning to `CC(=O)O[C@@H]1CC[C@]2(C)[C@H]3CC[C@]4(C)[C@H](C[C@H]5CCCC[C@@]54C(C)=O)[C@@H]3CC(=O)[C@@]2(O)C1`, the Potency was 20 µM (active) in experiment [1], greater than 46 µM in [2] and greater than 46 µM in [3]. The Potency result in [11], in experiment [4] and in [8] was “inactive” throughout.

The record behind these values is PubChem BioAssay (NCATS).
